Consider 106 molecules from PubChem BioAssay AID686979 (National Center for Advancing Translational Sciences (NCATS), 2013).

Out of some 420,000 compounds screened, about 50,000 (12%) were called active. Entries that show only a call come without a potency. Roughly 26% stayed inconclusive and do not appear here. The sample holds actives, similar compounds and a random draw of the others, so the mix is not that of the screen. A number with no mark means an inactive call. The call rests on the fitted dose curve; in most records, active means well fitted inhibition curve with a large enough effect; inconclusive means small, poorly fitted or top-dose-only effect; inactive means flat fitted curve, though single readings scatter.
Potency means the concentration at half of the fitted maximal effect.

This experiment is described as follows: qHTS for Inhibitors of human tyrosyl-DNA phosphodiesterase 1 (TDP1): qHTS in cells in presence of CPT. Further: nearly all actives have a fitted effect of over 55% in size. The note with it: chicken DT40 Tdp1-/-;hTDP1 cells + 20 nM CPT, ATP luminescence, 48 h; series mostly up to 46.2 µM. The essentials: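 Chicken DT40 Tdp1-/- cells complemented with human TDP1, 400 cells/well, exposed to compounds plus 20 nM camptothecin for at least 48 h at 37 C; viability read as ATP content by CellTiter-Glo luminescence.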
On the technique in general: qHTS replaces the single test concentration by a dilution series.
On to `COc1cc(C(=O)Nc2ccc(OCc3cc(=O)n4cc(C)sc4n3)cc2)cc(OC)c1OC`, for which the Potency result is “inactive”. Consider `COc1ccc(OC)c(-n2c(=S)[nH]c3cc(C(=O)N4CCCCC4)ccc3c2=O)c1`, for which the Potency entry is “inactive”. Regarding `O=C(Nc1ccc(C(=O)O)c(O)c1)c1ccccc1`, the Potency result is “inactive”. Take `Cc1nn2c(=O)cc(COC(=O)c3cccc(NC(=O)COc4ccccc4Cl)c3)nc2s1`: the Potency result was “inactive”. Regarding `COc1cc(C(=O)OCCCN2CCOCC2)cc(OC)c1OC`, the Potency entry was “inactive”.

Turning to `C[C@@H]1CN([C@@H](C)CO)C(=O)c2cc(Br)cnc2O[C@@H]1CN(C)C(=O)C1CCCCC1`, the Potency result was “inactive”.

As to `CC1(C)S[C@@H]2[C@H](NC(=O)COc3ccccc3)C(=O)N2C1C(=O)OCc1ccccc1` (stereo partly specified), the Potency entry is “inactive”. The same measure, in the same setting: the value for `N#Cc1cc([N+](=O)[O-])ccc1NCC1CCCO1` (stereo unspecified) was “inactive”; that for `Cc1ccccc1OCCC(=O)OCC(=O)NCCc1ccc(S(N)(=O)=O)cc1` was “inactive”; that for `O=C(NC1CCCC1)C(c1ccccn1)N(C(=O)c1csnn1)C1CCCC1` (stereo unspecified) was “inactive”. The same measure, in the same setting: next, `CCCN(CCC)S(=O)(=O)c1cc2c(cc1Br)CCN2C(=O)CC`: 8.2 µM (active); `CC1CCN(C(=O)COC(=O)CCC(=O)c2cccs2)CC1`: “inactive”; `CCOC(=O)c1sc(NC(=O)CSc2n[nH]c(CC)n2)nc1C`: “inactive”. With `O=C(N/N=C/c1ccc([N+](=O)[O-])o1)c1cn(-c2ccccc2)nc1-c1ccc(F)cc1`, the Potency was 7.31 µM (active). Take `COc1ccc(C(=O)COC(=O)C(O)c2ccccc2)c(OC)c1` (stereo unspecified): the Potency result is “inactive”. For `CCCCOC(=O)c1ccc(N2C(=O)CC(N3CCN(C/C=C/c4ccccc4)CC3)C2=O)cc1` (stereo unspecified), the Potency result is “inactive”. Same read-out and setting: next, `COC(=O)c1ccc2c(c1)S(=O)(=O)NC2C` (stereo unspecified): “inactive”. On to `COc1ccc2oc(=O)c(-c3cn4c(n3)sc3cc(OC)ccc34)cc2c1`, for which the Potency result was “inactive”. The same measure, in the same setting: the value for `CC(C)CCNC(=O)CCNS(=O)(=O)c1ccc(Cl)cc1` was “inactive”; that for `CCCCNC(=S)N/N=C1\CCCCc2ccccc21` was 23.1 µM (active).

In the case of `COc1cccc(-c2ccc(SCC(=O)N3CCN(c4ccccc4)CC3)nn2)c1`, the Potency was 16.4 µM (active). Same read-out and setting: the value for `Cc1c(NC(=O)c2c([N+](=O)[O-])cnn2C)c(=O)n(-c2ccccc2)n1C` was “inactive”; that for `CC(c1ccco1)N(C(=O)c1ccc(S(=O)(=O)N2CCCCC2)cc1)c1ccccn1` (stereo unspecified) was “inactive”; that for `O=C(NCc1cccs1)C1CCN(S(=O)(=O)c2ccc(Cl)cc2)CC1` was “inactive”. Turning to `Cc1ccc(S(=O)(=O)CCC(=O)OCC(=O)N(C)C2CCS(=O)(=O)C2)cc1` (stereo unspecified), the Potency entry was “inactive”. On the same count and under the same terms, the value for `CCN(Cc1ccccc1)C(=O)CCS(=O)(=O)c1ccc2c(c1)oc(=O)n2C` was “inactive”; that for `C[C@@H]1CN([C@H](C)CO)C(=O)c2cc(Br)cnc2O[C@@H]1CN(C)Cc1cncnc1` was “inactive”. For `O=C(CSc1ccc2nnc(-c3ccccc3)n2n1)N1CCCc2ccccc21`, the Potency result is “inactive”. On the same count and under the same terms, the value for `COc1ccc2ccccc2c1CNCc1ccccn1` was “inactive”; that for `O=C(Nc1ccccc1Cl)NC1(C(=O)N2CCOCC2)CCCCC1` was “inactive”. Same read-out and setting: next, `COc1ccc2c(C)cc3nnnn3c2c1`: “inactive”; `CSC1=NN(c2ccccc2)CN(c2ccccc2)N1C`: “inactive”; `COc1ccc(CCNC(=O)C2CCCN(S(=O)(=O)c3ccc(OC)cc3)C2)cc1` (stereo unspecified): “inactive”.

As for `CCOc1ccc(CCNC(=O)CN(c2ccc(C)cc2)S(=O)(=O)N(C)C)cc1OCC`, the Potency result is “inactive”. On the same count and under the same terms, the value for `COc1ccc(CCC(=O)N2CCN(S(=O)(=O)c3ccc(OC)cc3)CC2)cc1` was “inactive”; that for `Cc1ccc(CCNC(=O)c2ccc(CS(=O)(=O)Cc3cccc(C)c3)o2)cc1` was 23.1 µM (active).

In the case of `CC(C)CC(COCc1ccc(Cl)cc1)N1CCN(C(=O)c2ccc(C(F)(F)F)cc2)CCC1=O` (stereo unspecified), the Potency was 14.6 µM (active). As to `O=C(c1ccccc1F)N(Cc1ccccc1)Cc1ccccc1`, the Potency was 8.2 µM (active). The same measure, in the same setting: the value for `CCN(CC(=O)Nc1c(F)cccc1F)C(=O)Cc1cccs1` was “inactive”; that for `O=C(NCc1cccc(Cl)c1)C1=CC=CN2CCS(=O)(=O)N=C12` was “inactive”. Still for that read-out and setting: next, `NC1=NC(c2cc(F)cc(F)c2)n2c(nc3ccccc32)N1` (stereo unspecified): “inactive”; `CC(C)Oc1ccc(/C=N/NC(=O)c2nnn(-c3nonc3N)c2CN(C)C2CCCCC2)cc1`: “inactive”. As for `O=C(C1=C(O)C(=O)N(Cc2ccccc2)C1c1ccco1)c1ccco1` (stereo unspecified), the Potency entry is “inactive”. On the same count and under the same terms, the value for `O=C(NC1CCC(O)CC1)c1ccccc1OCc1ccc(F)cc1` (stereo unspecified) was “inactive”; that for `Cc1ccc(C(=O)NCC(=O)OCC(=O)NC2CCCCCCC2)cc1` was “inactive”. Still for that read-out and setting: next, `Cc1cc(Cl)ccc1NNC(=O)c1snnc1C`: “inactive”; `Cc1cc(Nc2cccc(C(F)(F)F)c2)nc2ccc(NC(=O)c3ccc(=O)[nH]c3)cc12`: 16.4 µM (active). In the case of `Cc1cccc(N2CCN(C(=O)c3cc4c(=O)[nH]c5ccccc5c4n3C)CC2)c1C`, the Potency is 18.4 µM (active). On the same count and under the same terms, the value for `O=C(NCCCn1ccnc1)c1cc(Br)c(Br)s1` was “inactive”. Regarding `COCCNC(=O)C(OC(=O)c1cccs1)c1ccc(F)cc1` (stereo unspecified), the Potency result was “inactive”. On to `NS(=O)(=O)c1ccc(NC(=O)/C=C/c2ccccc2Cl)cc1`, for which the Potency entry is “inactive”.

Regarding `NS(=O)(=O)c1ccc2nc(NC(=O)C3=COCCO3)sc2c1`, the Potency result is “inactive”. With `CC[C@]12c3[nH]c4ccc(Cl)cc4c3CCN1C(=O)[C@@H](CC(=O)NCCN1CCOCC1)C[C@@H]2C(=O)N1CCN(C(=O)C2CC2)CC1`, the Potency entry is “inactive”.

On to `Cn1nccc1CNC(=O)c1ccnn1C`, for which the Potency entry is “inactive”. In the case of `CC(C)[C@@H](NC(=O)OC(C)(C)C)C(=O)NCC1CCC(C(=O)N[C@@H](Cc2ccccc2)C(=O)O)CC1` (stereo partly specified), the Potency result is “inactive”.

Regarding `CCOc1ccc(NS(=O)(=O)c2ccc(N)cc2)nn1`, the Potency entry is “inactive”. Still for that read-out and setting: the value for `CCOc1cccc(/C=C/c2ccc3ccccc3n2)c1OC(C)=O` was 18.4 µM (active). As for `CSc1ccc(CN2CCC2(C)C(=O)NCc2ccccc2Br)cc1` (stereo unspecified), the Potency is 18.4 µM (active). As for `CC1(C)Cc2ccccc2-c2c[nH]c(=O)n21`, the Potency result was “inactive”.

Regarding `O=C(CCCC(=O)N1CCN(c2cccc(Cl)c2)CC1)c1ccccc1`, the Potency is 14.6 µM (active). On the same count and under the same terms, next, `CCc1nc2cccnc2n1-c1ccc(C(=O)O)cc1`: “inactive”. For the molecule `CCNC(=S)Nc1ccc(OC(F)(F)F)cc1`, the Potency entry was “inactive”. On the same count and under the same terms, the value for `CC(=O)N1CCN(S(=O)(=O)c2cccc(C(=O)NC3CCC(C)CC3)c2)CC1` (stereo unspecified) was “inactive”; that for `O=C(NCCCN1CCN(C2CCCCC2)CC1)Nc1ccccc1C(F)(F)F` was “inactive”.

For `CC(C)(O)C(=O)NN(C(=O)c1ccccc1)c1cccc(Br)c1`, the Potency entry was “inactive”. Still for that read-out and setting: the value for `O=C(NCCN1CCOCC1)/C(=C/c1ccc(F)cc1)NC(=O)c1ccccc1` was “inactive”; that for `COc1ccc(C(CC(=O)N2CCN(c3ccccc3)CC2)c2c(O)cc(OC)cc2OC)cc1` (stereo unspecified) was “inactive”.

Take `COc1ccccc1CN1CCC(CNC(=O)c2cnn(-c3ccccc3Cl)c2C2CCN(C(=O)OC(C)(C)C)CC2)CC1`: the Potency was 8.2 µM (active). On the same count and under the same terms, next, `Cc1ccsc1-c1cc(C(=O)O)c2c(ccc3ccccc32)n1`: “inactive”; `COc1ccc(/C=C(/NC(=O)c2ccccc2)C(=O)Nc2cccc(C(=O)O)c2)cc1`: “inactive”. The same measure, in the same setting: next, `COc1ccc(C2=NN(c3nc4ccccc4s3)C(=O)C2)cc1`: 20.6 µM (active); `Cc1ccc2c(CC(=O)NCc3cccs3)coc2c1`: “inactive”.

Consider `Cc1ccc(S(=O)(=O)CC(=O)Nc2nnc(C)s2)cc1`, for which the Potency result was “inactive”.

Turning to `CCCn1cc(S(=O)(=O)c2ccc(C)cc2)c(=O)c2cc(OCC)ccc21`, the Potency entry is “inactive”. Turning to `Clc1ccc(Nc2ncnc3c2nnn3Cc2ccccc2)cc1`, the Potency entry was “inactive”. `O=C(CSC(=S)N1CCOCC1)c1cc(Br)cc(Br)c1O`: the Potency result was “inactive”.

In the case of `COCCNc1ccnc(-c2cccc(NS(C)(=O)=O)c2)n1`, the Potency result was “inactive”. The same measure, in the same setting: next, `Cc1ccccc1CNC(=O)C1CCCN(S(=O)(=O)N(C)c2ccc(F)cc2)C1` (stereo unspecified): 23.1 µM (active); `COc1ccc(-c2cc(C(=O)NCCCN3CCCC3=O)c3ccccc3n2)cc1OC`: “inactive”. Still for that read-out and setting: next, `COCCCNC(=O)Cc1ccc(-n2c(C)nc3cccnc32)cc1`: “inactive”. The same measure, in the same setting: next, `O=C1COc2c1ccc(O)c2O`: “inactive”; `CSCCC(NC(=O)COc1ccccc1)C(=O)N1CCN(c2cccc(C(F)(F)F)c2)CC1` (stereo unspecified): 16.4 µM (active).

On to `CN(CC(=O)NNC(=O)CNC(=O)c1ccccc1Cl)S(=O)(=O)c1ccc(Cl)cc1`, for which the Potency entry is “inactive”. For `CC(C)=NN1C(=O)c2ccccc2NC1(C)C`, the Potency result is “inactive”. The same measure, in the same setting: the value for `CCOc1c(CNCc2ccc(C(=O)O)cc2)cccc1OC` was “inactive”. Same read-out and setting: next, `Cc1nnsc1C(=O)Nc1cccc(Cl)c1C`: “inactive”; `CCc1ccccc1NC(=O)CN(C)S(=O)(=O)c1ccc2c(c1)c(=O)n(C)c(=O)n2C`: “inactive”; `OCC1(CO)CC2(C1)CC(CO)(CO)C2`: “inactive”. Still for that read-out and setting: next, `COC(=O)c1cnc(Nc2cc(C)ccc2OC)c2ccccc12`: “inactive”.

Regarding `COc1cccc(CNc2nccn(-c3ccc(OC)c(OC)c3)c2=O)c1`, the Potency entry was “inactive”. Turning to `Cc1cc(C(=O)NCC2Cc3cccc(-c4cncnc4)c3O2)c(C)o1` (stereo unspecified), the activity change, negative = growth inhibition was 6.48% [at 9.04 µM]. `CCOC(=O)C1CCCN(C(=O)c2ccc3c(c2)sc2nc(-c4ccc(CC)cc4)cn23)C1` (stereo unspecified): the Potency is 4.11 µM (active). Regarding `O=C(N=C1SC2CS(=O)(=O)CC2N1Cc1ccccc1)c1ccccc1` (stereo unspecified), the Potency entry was “inactive”. The same measure, in the same setting: the value for `CC1C(=O)Nc2ccc(S(=O)(=O)N3CCN(c4ccccc4F)CC3)cc2NC1=O` (stereo unspecified) was 9.2 µM (active).

Turning to `S=c1[nH]nc(-c2ccc(Cl)cc2)n1CC1CCCO1` (stereo unspecified), the Potency entry was “inactive”. As for `CNS(=O)(=O)c1ccc2c(c1)[nH]c(=S)n2C`, the Potency result was “inactive”. Same read-out and setting: next, `Cc1ccc(C)c(NC(=O)C(OC(=O)c2ccc(C)s2)c2ccccc2)c1` (stereo unspecified): “inactive”. The same measure, in the same setting: next, `CC(=O)N/C(=C\c1ccccc1)C(=O)OC(C)C(=O)N(C)c1ccccc1` (stereo unspecified): “inactive”. On to `CC(C)CCNC(=O)Cn1c(=O)oc2cc(S(=O)(=O)N3CC(C)CC(C)C3)ccc21` (stereo unspecified), for which the Potency was 23.1 µM (active). Take `COC(=O)c1ccc(N2CCOCC2)c(NC(=O)c2ccc3c(c2)OCCO3)c1`: the Potency entry is “inactive”. Regarding `Cc1cc(C)c2c(=O)[nH]c(SCC(=O)Nc3ccc(Br)cc3)nc2n1`, the Potency result was “inactive”. For the molecule `Cc1cc2nc(-c3ccco3)c(Cc3cccc(F)c3)n2c(C)c1Br`, the Potency was 16.4 µM (active). Regarding `COc1ccc(CCNC(=O)c2c(C)nn(-c3ccccc3)c2Cl)cc1`, the Potency result is “inactive”. On the same count and under the same terms, next, `CCc1cccc(NC(=O)c2cnc(N3CCOCC3)c3ccccc23)c1`: 20.6 µM (active); `Cc1ccc(C)c(NC(=O)C2CCCN(S(=O)(=O)c3cn(C)cn3)C2)c1` (stereo unspecified): “inactive”. On to `COc1ccccc1N(CC(=O)Nc1ccc(C(F)(F)F)cc1)S(C)(=O)=O`, for which the Potency result is “inactive”.
